The sample as a whole holds a higher share of hits than the screen did.
Pf Dd2 inh: qHTS Primary assay for Inhibitors of Plasmodium falciparum Dd2 growth in vitro; P. falciparum Dd2 growth, SYBR Green, 72 h; Potency, µM (top dose mostly 28.9 µM), hits mostly inhibitors; hit rate 4.3% among 120,000; AID 1347417, 2020; active = well fitted inhibition curve with a large enough effect; note: nearly all actives have a fitted effect of over 65% in size
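Infected erythrocytes (Dd2, 0.3% parasitemia, 2.5% hematocrit final) are added to compound in RPMI-1640/Albumax II medium, grown 72 h at 37C in low oxygen, then lysed with saponin/Triton-X containing SYBR Green and read by fluorescence.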
A number is an active result; - = inactive.

SMILES	Pf Dd2 inh
O=C(CCCc1ccccc1)NCCc1noc(-c2cccnc2)n1	-
COC1CCC12CCN(C(=O)c1cnccc1C)CC2 (centres undefined)	-
Cc1ccn2c(Nc3ccc4c(c3)OCCO4)c(-c3ccccc3O)nc2c1	11µM
CCC1(C(=O)NCc2ccc(OC(C)C)cc2)CCCCC(=O)N1 (centres undefined)	-
O=C(Nc1ccc2nc(SCCOc3ccccc3Cl)sc2c1)c1cccs1	2.8µM
COc1cccc(CN2Cc3cc(NC(=O)Cc4ccccc4)ccc3OCC2=O)c1	-
CCOC(C)c1ccc(-c2cc(C)n[nH]c2=O)cc1 (centres undefined)	-
O=C(C1CCOCC1)N1CCC(N2CC3CC(C2)[C@H]2CCCC(=O)N2C3)CC1 (some centres undefined)	-
COc1ccc(-n2nc(C(=O)N(C)c3cc(C)ccc3C)c3c4ccccc4n(C)c3c2=O)cc1Cl	-
COC(=O)[C@@H](CC(C)C)NC(=O)[C@@H]1C[C@@H](n2nnc(C(N)=O)c2C(N)=O)CCN1C(=O)c1cccn1C	-
Cc1ccc2c(CC(=O)N3CCOc4ccc(CN5CCOCC5)cc4C3)cc(=O)oc2c1	-
O=C1NCCN1C1CCN(S(=O)(=O)c2cccs2)CC1	-
Cc1oc(C(O)c2cccc(O)c2)nc1C(=O)Nc1ccc2c(c1)CNC2=O (centres undefined)	-
CC(C)c1ccc(CNC(=O)c2ccc3c(c2)N(C)C2CCCCN2C3=O)cc1 (centres undefined)	2.2µM
O=C(NCc1ccco1)c1ccc2c(c1)N(Cc1ccccc1)C(=O)c1ccccc1S2(=O)=O	-
CCCN1CCCC12Cc1ccccc1CN(C(=O)CCNC(C)=O)C2 (centres undefined)	-
COc1ccc(-c2nc3c(c(=O)[nH]2)CCN(C(=O)COc2ccccc2C)C3)cc1	-
COc1ccc(CN2CC[C@@H]3[C@H]2C(=O)NC[C@H](CCC(=O)NCc2ccco2)N3C)cc1	-
O[C@@H]1C[C@@H](c2nc(Cc3ccccc3)no2)N(Cc2cc3ccccc3o2)C1	14.1µM
CN(C)CC(=O)N1Cc2ccccc2CC2(CCN(CC3CCNCC3)C2)C1 (centres undefined)	-
CCCNC(=O)C(NC(=O)c1cccc(OC)c1)C1CCN(C(=O)c2cccc(OC)c2)CC1 (centres undefined)	-
C=CCNC(=O)N1CCCC1C(=O)Nc1cccc(-n2cccn2)c1 (centres undefined)	-
O=C(NCc1cccc(Cl)c1)c1cc2n(n1)CC(c1ccc3c(c1)OCO3)OC2 (centres undefined)	-
CCOc1ccc(NC(=O)Cn2cc(C(=O)c3ccc(C)c(C)c3)c(=O)c3cc(OC)c(OC)cc32)cc1	-
Cc1cccc(C)c1NC(=O)Cn1c(=O)n(CC2CCC(C(=O)NCCc3ccccc3)CC2)c(=O)c2ccccc21 (centres undefined)	-
SMILES	Pf Dd2 inh
COc1ccc2nc(C[C@@H]3C[C@@H](C(C)C)[C@H](CNC4CCCCC4)C=C3C)[nH]c2c1	2.8µM
CCOc1ccccc1NC(=O)C1CCN(c2cnc3nccnc3c2)CC1	-
Cc1cccc(CNC(=O)c2ccc3c(c2)N(C)C2CCCCN2C3=O)c1 (centres undefined)	4µM
O=C(Nc1cccc(OC(F)(F)F)c1)c1cc(-c2ccc[nH]2)n[nH]1	-
CC(C)(C)c1cnc([C@@H]2COCCN2Cc2ccccc2O)[nH]1	2µM
O=C(c1ccc(Cl)cc1)N1CCC2(CC1)C(=O)NCN2Cc1ccccc1	-
Cn1cc(C(=O)NCC2CN(C(=O)Cc3cccc(Oc4ccccc4)c3)CC23CN(c2ccccc2)C3)cn1 (centres undefined)	-
CCNC(=O)N1CCc2cc(OC)c(OC)cc2C1CNC(=O)C1CC1 (centres undefined)	-
COc1ccccc1NC(=O)N1CC[C@H]2CC(=O)N(CCc3cnc[nH]3)CC[C@H]2C1	-
Cc1ccc(C2Cn3nnc(C(=O)N4CCC(C(=O)Nc5ccc(F)cc5)CC4)c3CO2)cc1 (centres undefined)	-
COc1ccccc1N1CCN([C@H]2[C@@H]3OC[C@@H](O3)[C@@H](NCc3ccc(F)cc3)[C@@H]2O)CC1	7.9µM
CC(C)(C)c1ccc(C(=O)N2CCN(CCc3ccccn3)CC2)cc1	-
COc1ccc(C2(C(=O)N3CCC(CC(=O)NC4CC4)C3)CC2)cc1 (centres undefined)	-
COc1ccc(OCC(=O)NCc2ccc3c(c2)CCN3C(=O)c2ccccc2)cc1	-
Cc1nn(C(C)C)c(C)c1CN1CC[C@@H](c2ccc3c(c2)OCO3)[C@H](O)C1	-
CC1CN(C(=O)N2CCC(C(=O)NCc3cccs3)CC2)c2cc(Cl)ccc2O1 (centres undefined)	-
COc1ccc(OC)c(CN2CCc3ncc(C(=O)Nc4ccccc4)n3CC2)c1	-
Cc1noc(C2CCCCCN2C(=O)c2ccnn2C)n1 (centres undefined)	-
CCOc1ccccc1C1NC(=O)N(CC(=O)Nc2ccc(C(C)=O)cc2)C2=C1C(=O)OC2 (centres undefined)	-
O=C(Nc1ccc(=O)n2c1[C@@H]1C[C@@H](CN(S(=O)(=O)c3ccccc3)C1)C2)c1ccc2c(c1)OCO2	-
NC(=O)[C@@H]1CN(C(=O)c2ccoc2)C[C@H]1COc1ccccc1	-
O=C(CN1C(=O)C2(SCC(=O)N2c2cccc(Cl)c2)c2ccccc21)NC1CCCCC1 (centres undefined)	12.6µM
COc1cc(-c2nc(-c3c(C)noc3C)cc3cc(C)oc23)ccn1	11µM
COCCNC(=O)C[C@@H]1C[C@@H](C(C)C)[C@H](CNC(=O)c2cnccn2)C=C1C	-
CC(C)CN1C[C@@H]2OCC(=O)N(CC(N)=O)[C@@H]2C1	-
SMILES	Pf Dd2 inh
CN1Cc2nc(-c3ccc4c(c3)OCO4)ccc2OCC1=O	-
Cc1cccc(C)c1-c1nc(C(=O)NCc2cccnc2)n2ccccc12	-
CNC(=O)c1c(C)nc2n1CCC(Nc1ccccc1C)C2 (centres undefined)	-
O=C(O)c1cnc(-c2cc(NCc3ccccn3)nc3[nH]ccc23)c(Cl)c1	-
COc1cc(CN2CC=C(C)CC2)ccc1OCC(O)CN1CCSCC1 (centres undefined)	-
CN(CCCN1CCOCC1)Cc1nc(-c2cccs2)no1	-
COc1ccccc1-c1cnc(NC(=O)c2cccnc2)c2c1CCO2	-
Cc1ccc2c(c1)c(=O)c(C(=O)c1ccncc1)cn2CC(=O)Nc1ccccc1Cl	-
COc1cccc(C(=O)NC2CCN(c3cn[nH]c(=O)c3)CC2)c1	-
Cc1ccc(Cl)cc1Nc1nn2c(=O)c3ccc(C(=O)NC(C)c4ccccc4)cc3nc2s1 (centres undefined)	7.9µM
O=C(c1ccccc1)N1CCC2(CC1)COc1ccccc1[S+](=O)([O-])N2	-
COCCOCc1nc(C2CCN(C(=O)Nc3cccc(Cl)c3)CC2)no1	-
O=C(CCc1ccccc1)N1CCC2(CC1)NC(=O)N(c1ccccc1)N2	-
COc1ccc(CN2C=C(C(=O)OCc3noc(C)n3)C(C)=NS2(=O)=O)cc1	-
CCOC(=O)c1c(C)n(-c2ccccc2)c2ccc(OC(=O)c3ccccc3)cc12	2.8µM
